This is part of a sample that, as a whole, favours compounds with a hit. Of some 83,000 tested, about 20% had one in any assay.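 Interpretation: 100, growth as untreated; towards 0, rising growth inhibition; 0, no net growth; 0 to -100, cell death. Compounds scoring below 10 were considered active.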 A number with no mark means an inactive call. Calls of active or inactive are those of the source.

This passage reports growth results from PubChem BioAssay (NCI).

For the experiment, the system named is NCI/ADR-RES ovarian. Briefly: NCI-60 one-dose screen, 48 h (100 = growth as untreated, 0 = no growth, -100 = all killed). The note with it: 10 µM unless noted.
Consider `CC1=C2C(=C[C@@](C)(CO)[C@@H]2OC(=O)N(C)CCN(C)C(=O)OC(C)(C)C)C(=O)[C@](C)(O)C12CC2`, for which the growth was 10.7%.

Regarding `CC(=O)N1N=C(CCC(=O)c2nc3ccc([N+](=O)[O-])cc3[nH]2)OC1c1ccc(O)cc1` (stereo not drawn), the growth is 99.9%.

Consider `CC1CCc2cc(F)cc3c(=O)c(C(=O)O)cn1c23` (stereo not drawn), for which the growth is 94.8%.

In the case of `OCCOCC(F)(F)F`, the growth is 106%.

`O=C(O)c1cn(C2CC2)c2cc(N3CCN(C(=O)CSc4nc(NS(=O)(=O)c5ccccc5)cc(=O)[nH]4)CC3)c(F)cc2c1=O`: the growth is 101%.

Regarding `c1coc(CSc2ncnc3nc[nH]c23)c1`, the growth is 106%.

In the case of `CN(C)CC/C=C1\c2ccccc2Sc2ccc(Cl)cc21`, the growth was 63.2%.

On to `COc1cc(NS(=O)(=O)c2ccc(N)cc2)ncn1`, for which the growth is 103%.

For `COC(OC)C1(c2ccccc2)NC(=O)NC1=O` (stereo not drawn), the growth was 116%.

Take `CC(=O)Nc1ccc(OC(=O)c2ccccc2O)cc1`: the growth is 102%.

For the compound `COc1cccc(C2CC(c3cc(OC)c(OC)c(OC)c3)=NN2)c1` (stereo not drawn), the growth is 63.4%.

On to `COc1cc(C(=O)N2CCN(C(=O)c3cc(OC)c(OCc4ccccc4)cc3N)CC2)c(N)cc1OCc1ccccc1`, for which the growth was 98.7%.

Regarding `COc1cc2c(cc1OCCCCC(=O)Nc1ccc(-c3nc4ccccc4s3)cc1)N=C[C@@H]1CCCN1C2=O`, the growth is 67.6%.

On to `C=C1C(=O)O[C@H]2[C@H]1CC/C(COC(=O)c1cccc3ccccc13)=C\CC[C@@]1(C)O[C@@H]21`, for which the growth is -28.4% (active).

Consider `COc1ccccc1S(=O)(=O)Nc1ccc2c3c(cc(-c4ccoc4)nc13)C(=O)N2C`, for which the growth was 55.1%.

As to `C=C1c2c(Cl)ccc(O)c2C(O)=C2C(=O)[C@]3(O)C(O)=C(C(N)=O)C(=O)[C@@H](N(C)C)[C@@H]3[C@@H](O)[C@H]12`, the growth is 61.2%.

For the compound `CN1C(=O)C2(SCC(C(=O)NCC(=O)OC(C)(C)C)N2C(=O)C2CCCCC2)c2ccccc21` (stereo not drawn), the growth was 97.7%.

Regarding `COc1ccc(/C=C/C(=O)c2ccc(-n3cc(CN4CCN(c5cc6c(cc5F)c(=O)c(C(=O)O)cn6C5CC5)CC4)nn3)cc2)cc1OC`, the growth was 82%.

As to `O=C(Nc1ccc(Cl)c(Cl)c1)Nc1ccc(Cl)c([N+](=O)[O-])c1`, the growth was -7.67% (active).

`Cc1cc[n+](CCCC[n+]2ccc(C)cc2)cc1`: the growth is 97.8%.

With `Cc1cn(C2CC(F)C(CO)O2)c(=O)[nH]c1=O` (stereo not drawn), the growth is 86.5%.

As for `COc1cc2ncnc(Oc3ccc(NC(=O)Nc4ccc(C5(C#N)CCCC5)cc4)c4ccccc34)c2cc1OC`, the growth is 72.2%.

Regarding `COC(=O)Nc1nc2ccc(Sc3ccccc3)cc2[nH]1`, the growth is -30.1% (active).
